Test [1] concerns the target Cellular tumor antigen p53 (Homo sapiens) (UniProt P04637). As to the kind of experiment: Primary qHTS for small molecule compounds that upregulate eGFP-tagged delta133p53alpha (in N-terminal) cells. (AID 2060322).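 For activation: cells pre-induced with doxycycline then dosed without doxycycline; series mostly up to about 56 µM; 0% = DMSO vehicle and 100% = reference activator.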 Note: nearly all actives have a fitted effect of over 75% in size. Note: potency is the fitted concentration of half-maximal effect. The following applies: NCI-H358 eGFP-delta133p53alpha fluorescence, 24 h; activation: active compounds read high. The gist of the method: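 NCI-H358 cells pre-induced 24 h with 10 ng/ml doxycycline for eGFP-delta133p53alpha, plated dox-free and exposed 24 h at 37C to titrated compounds. Fixed, Hoechst-stained; gated GFP peak intensity by laser scanning cytometry, normalized to DMSO (0%) and 57.5 uM 5-azacytidine (100%).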
On the technique in general: Quantitative high-throughput screening tests each substance at several concentrations.

Test [2] has as its target Aldehyde dehydrogenase, mitochondrial (Homo sapiens) (UniProt P05091). Put plainly: qHTS for Inhibitors of the Aldehyde Dehydrogenase Family (ALDH2) Primary screen (AID 2061308).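 Note: plate controls were vehicle for no effect and reference inhibitor for full effect; nearly all actives have a fitted effect of over 55% in size.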
The target of test [3] is Retinaldehyde dehydrogenase 3 (Homo sapiens) (UniProt P47895). Put plainly: qHTS for Inhibitors of the Aldehyde Dehydrogenase Family (ALDH1A3) Validation screen (AID 2061312). Note: % is set by controls: 0 for no effect and ±100 for the full control effect; nearly all actives have a fitted effect of over 45% in size.
Test [4] has the same target. As to the kind of experiment: qHTS for Inhibitors of the Aldehyde Dehydrogenase Family (ALDH1A3) Primary screen (AID 2061315).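 Note: plate controls were DMSO vehicle for no effect and reference inhibitor for full effect.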
Test [5] is described as follows: BET inhibitor-based combinations targeting novel dependencies in MECOM-rearranged (r) AML: SET-2 cell line (AID 2202231).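 For viability: plate controls were DMSO treated cells for no effect and wells without cells for full effect.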 Note: nearly all actives have a fitted effect of over 35% in size. Note: potency is the fitted concentration of half-maximal effect. The following applies: SET-2 AML cells viability, CellTiter-Glo luminescence, 48 h; viability: active compounds read low, concentration not given here. A digest of the protocol:
(§1)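 Cells were plated at 500 per well and exposed to an 11-point dose series of each drug for 48 hr. Viability was measured by CellTiter-Glo luminescence, normalized to DMSO and empty-well controls, and summarized as AUC and per-cell-line Z-AUC.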
(Cellular ATP, detected with luciferase, serves as a proxy for viable cell number.)

Test [6] can be described thus: BET inhibitor-based combinations targeting novel dependencies in MECOM-rearranged (r) AML: OCI-AML3 cell line (AID 2202232). Note: nearly all actives have a fitted effect of over 35% in size. Note: potency is the fitted concentration of half-maximal effect. Conditions: Potency: OCI-AML3 viability. A digest of the protocol: as §1
The nature of test [7]: BET inhibitor-based combinations targeting novel dependencies in MECOM-rearranged (r) AML: MV-4-11 cell line (AID 2202233). Note: nearly all actives have a fitted effect of over 45% in size. Note: potency is the fitted concentration of half-maximal effect. A digest of the protocol: (§2)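 Activity is given as area under the curve and as Z-AUC, mean-centred within each cell line. It comes from 11-point dose curves normalized to DMSO and empty wells. CellTiter-Glo luminescence was read after 48 hr drug exposure of 500 cells/well.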

Test [8] can be described thus: BET inhibitor-based combinations targeting novel dependencies in MECOM-rearranged (r) AML: HNT-34 cell line (AID 2202234). Note: nearly all actives have a fitted effect of over 35% in size. Note: potency is the fitted concentration of half-maximal effect. A digest of the protocol:
as §2

Test [9] in a line: BET inhibitor-based combinations targeting novel dependencies in MECOM-rearranged (r) AML: UCSD-AML1 cell line (AID 2202235). Note: nearly all actives have a fitted effect of over 40% in size. Note: potency is the fitted concentration of half-maximal effect. A digest of the protocol: as §2
The nature of test [10]: BET inhibitor-based combinations targeting novel dependencies in MECOM-rearranged (r) AML: AML-191 cell line (AID 2202236;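 note: plate controls were vehicle wells for no effect and wells without cells for full effect; nearly all actives have a fitted effect of over 35% in size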). The gist of the method: as §1
Test [11] can be described thus: BET inhibitor-based combinations targeting novel dependencies in MECOM-rearranged (r) AML: AML-194 cell line (AID 2202237;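 note: plate controls were vehicle wells for no effect and wells without cells for full effect; nearly all actives have a fitted effect of over 40% in size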). The gist of the method:
as §1

Structures are written as SMILES. “And” between values parts separate entries of the source, which are not always exact repeats. Equal entries are not always repeated. Inconclusive results are not listed. A number with no mark means an inactive call. The source made the active and inactive calls. Calls come from the whole dose curve; as a rule, active = well fitted curve in the direction sought with a large enough effect; inconclusive = small, poorly fitted or top-dose-only effect, or another doubt; inactive = no such curve, though single readings can be large; an effect the other way counts as inactive or inconclusive.

The values that follow come from PubChem BioAssay (NCATS).

As usually defined, the viability is a read-out of living cells in per cent, often relative to untreated cells.

Cellular tumor antigen p53 (Homo sapiens), sequence (P04637 whole entry, looked up): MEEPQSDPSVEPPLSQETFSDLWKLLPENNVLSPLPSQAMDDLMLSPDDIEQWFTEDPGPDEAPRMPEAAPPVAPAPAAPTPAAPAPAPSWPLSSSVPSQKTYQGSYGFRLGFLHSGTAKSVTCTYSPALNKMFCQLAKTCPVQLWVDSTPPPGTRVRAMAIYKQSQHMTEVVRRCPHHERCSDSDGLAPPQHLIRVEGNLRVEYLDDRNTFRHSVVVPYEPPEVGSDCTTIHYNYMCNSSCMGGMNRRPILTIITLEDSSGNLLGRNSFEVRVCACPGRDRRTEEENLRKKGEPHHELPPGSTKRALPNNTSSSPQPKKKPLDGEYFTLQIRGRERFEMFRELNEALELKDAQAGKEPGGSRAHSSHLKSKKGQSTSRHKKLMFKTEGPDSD

Take `CN(C)CCCOc1nn(Cc2ccccc2)c2ccccc12`: the activation in [1] is 8.47% and -14.3%. Also, the Potency result in test [2], in test [3] and in test [4] was “inactive” in each case.
For the molecule `COC(=O)CC1CC(c2ccc(O)cc2)=NO1` (stereo unspecified), the activation in test [1] was -0.955%. Moreover, the Potency entry in [2], in test [3] and in test [4] was “inactive” each time.
As to `C=CCCN1CCC2(CC1)CN(C(=O)c1c(F)cccc1F)c1ccc(Cl)cc12`, the activation in [1] is 8.11%. Besides, the Potency entry in test [2], in [3] and in [4] was “inactive” each time.
As for `Nc1ncnc2c1ncn2[C@H]1CCCO1`, the activation in [1] was -5.73%. For the same molecule, the Potency result in test [2], in [3] and in [4] was “inactive” throughout.
As to `COc1ccccc1N1CCN(CC(C(=O)NC(C)(C)C)c2ccccc2)CC1` (stereo unspecified), the activation in [1] is -12.4%. Further, the Potency result in [2], in [3] and in test [4] was “inactive” each time.
On to `Fc1ccc2c(CCNCc3cccc(OCC(F)(F)C(F)F)c3)c[nH]c2c1`, for which the activation in test [1] was 3.34%. Also, the Potency result in [2], in test [3] and in test [4] was “inactive” each time.
As to `CC(NCCCc1cccc(C(F)(F)F)c1)c1cccc2ccccc12` (stereo unspecified), in test [1], the activation was -2.86%. The Potency result in test [2], in test [3] and in test [4] was “inactive” throughout.
Take `CC(C)[C@@H](c1ccc(C(F)(F)F)cc1CN(Cc1cc(C(F)(F)F)cc(C(F)(F)F)c1)c1nnn(C)n1)N1CCC(C(=O)O)CC1`: in [1], the activation is 6.68%. Besides, the Potency result in test [2], in test [3] and in [4] was “inactive” throughout.
As for `CCC(C)(Oc1ccc(C2(c3ccc(OC(C)(CC)C(=O)O)cc3)CCCCC2)cc1)C(=O)O` (stereo unspecified), the activation in test [1] was -25.7% and 13.4%. Also, the Potency entry in test [2], in test [3], in test [4], in test [6], in test [7] and in test [8] was “inactive” throughout. In addition, the Potency entry in test [9] and in test [10] was “inactive” in each case. The viability in test [5] was 114%.
Consider `Cc1cc(-n2c(=O)[nH]c(=O)n(C)c2=O)ccc1Oc1ccc(SC(F)(F)F)cc1`, for which the activation in test [1] was -10.5%. For the same molecule, the Potency entry in test [2], in test [3] and in [4] was “inactive” each time.
Turning to `FC(F)(F)c1nnc2c(Sc3ccccc3)nc3ccc(Cl)cc3n12`, the activation in test [1] was 29.1%. Moreover, the Potency entry in test [2], in test [3] and in test [4] was “inactive” throughout.
Turning to `Cc1ccnn1-c1ccc(C(=O)N2CCN(S(=O)(=O)c3ccc(Cl)c(C(F)(F)F)c3)CC2)cc1`, in [1], the activation is -9.07%. The Potency result in test [2], in [3] and in test [4] was “inactive” throughout.
Take `CC(C)N(C[C@H]1O[C@@H](n2cnc3c(N)ncnc32)[C@H](O)[C@@H]1O)C1CC(CCc2nc3ccc(C(C)(C)C)cc3[nH]2)C1` (stereo partly specified): in test [1], the activation was 15.8% and 10%. The Potency entry in test [2], in test [3], in test [4], in [6], in test [8] and in [9] was “inactive” in each case. In addition, the Potency entry in [10] and in test [11] was “inactive” throughout. The viability in test [5] is 125%. Further, the Potency in [7] is 6610 nM (active).
On to `COc1cccc(CN(C(=O)CC(C)(C)C)C2CC(C(=O)N3CCNCC3)N(Cc3ccc4c(c3)OCO4)C2)c1` (stereo unspecified), for which, in [1], the activation was -10%. The Potency entry in test [2], in [3] and in test [4] was “inactive” throughout.
As to `O=C(Nc1ccc(C(F)(F)F)cn1)N1CCN(c2ncccc2C(F)(F)F)CC1`, in test [1], the activation was -3.34%. Moreover, the Potency entry in test [2], in test [3] and in test [4] was “inactive” throughout.
With `C[C@@H]1C(=O)O[C@H]2[C@@H](O)C34[C@H]5C[C@@H](C(C)(C)C)C36[C@@H](OC(=O)[C@@H]6O)O[C@@]4(C(=O)O5)[C@@]12O` (stereo partly specified), the activation in test [1] is 5.25%. For the same molecule, the Potency entry in test [2], in [3] and in test [4] was “inactive” throughout.
Turning to `CCCN1CCC[C@@H](c2cccc(S(C)(=O)=O)c2)C1`, the activation in test [1] was -7.64%. Besides, the Potency entry in test [2], in test [3] and in [4] was “inactive” each time.
As to `Cc1onc(-c2c(Cl)cccc2Cl)c1CC(=O)NCc1ccc(OCC(F)(F)F)nc1`, the activation in [1] is -9.07%. Moreover, the Potency entry in [2], in [3] and in test [4] was “inactive” each time.
As to `COC(=O)CCc1ccc(OCC(O)CNC(C)C)cc1` (stereo unspecified), in test [1], the activation was 13.4% and 16.7%. The Potency result in [2], in test [3] and in test [4] was “inactive” in each case.
Consider `CCNC(=O)C1CC(F)(c2ccc(CN3CCCC3)c(F)c2)C1` (stereo unspecified), for which the activation in test [1] is -9.07%. In addition, the Potency entry in [2], in test [3] and in [4] was “inactive” throughout.
Turning to `CCCCN1CCCC[C@H]1C(=O)Nc1c(C)cccc1C`, in [1], the activation was -18.6% and -5.25%. The Potency result in test [2], in test [3] and in test [4] was “inactive” each time.
For `CN(C)c1nc(NC2CCC(NCCc3ccc(Br)cc3OC(F)(F)F)CC2)nc2ccccc12` (stereo unspecified), the Potency in test [1] is 13500 nM (active). Also, the Potency result in [2], in test [3] and in test [4] was “inactive” in each case.
Consider `CN(C)C1CCN(C(=O)c2ccc(NC(=O)Nc3ccc(-c4nc(N5CCOCC5)nc(N5CCOCC5)n4)cc3)cc2)CC1`, for which the activation in test [1] is -0.955%. The Potency result in test [2], in test [3] and in test [4] was “inactive” each time. Also, the Potency is 4680 nM (active) in [5]; 166 nM (active) in test [6]; 118 nM (active) in [7]; 118 nM (active) in test [8]; 263 nM (active) in test [9].
With `CC(NC(=O)CCc1nc2ccccc2c(=O)[nH]1)c1ccccc1` (stereo unspecified), the activation in test [1] is -1.43%. Also, the Potency entry in test [2], in [3] and in test [4] was “inactive” each time.
Take `CC(C)(N)c1ncc(-c2ccc(OC(F)(F)F)cc2)[nH]1`: the activation in test [1] is -2.86%. The Potency result in [2], in test [3] and in test [4] was “inactive” each time.
Turning to `Cc1noc2c1-c1ccccc1C(c1ccc(Cl)cc1)=N[C@H]2CC(N)=O`, the activation in [1] was 32.4%. For the same molecule, the Potency entry in test [2], in [3] and in test [4] was “inactive” throughout. Also, the Potency in test [5] was 2350 nM (active); in [6], 1320 nM (active); in test [7], 525 nM (active); in test [8], 1480 nM (active).
